Compound activity (PubChem)
Pol eta inh – blocks human DNA polymerase eta activity; Q9Y253; recombinant Pol eta, fluorescent DNA replication assay; Potency, µM (series often up to 114 µM), for inactives: at the top dose activity change, negative = inhibition, most hits filed as inhibitors; 390,000 compounds, 1.2% hits; AID 588591; note: % is set by controls: 0 for no effect and ±100 for the full control effect
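Pol eta (10 nM) was preincubated with compounds for 15 min at room temperature, after which fluorescent replication substrate (50 nM final) was added to start the reaction. Fluorescence was read kinetically at 0 and 10 min.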
POLB inh – inhibitors of human DNA polymerase beta; P06746; Pol beta primer extension/strand displacement, fluorescence kinetic; Potency, µM (titrated, usually from 114 µM), for the others: at the top dose activity change, negative = inhibition, hits mostly inhibitors; 340,000 compounds, 1.3% hits; AID 485314; note: % is set by controls: 0 for no effect and ±100 for the full control effect
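Enzyme-only controls used 10 nM Pol beta; buffer lacking enzyme served as negative control. Compound preincubated 15 min, then 50 nM substrate added; 0 and 10 min reads at room temperature.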
WRN inhibitor – inhibitors of human WRN helicase. AID 651768. 360,000 compounds, 0.46% hits. WRN helicase unwinding, fluorescent forked duplex, kinetic. Q14191. Potency, µM (highest dose often 114 µM), for inactives: top-dose activity change, negative = inhibition, most hits filed as inhibitors; note: % is set by controls: 0 for no effect and ±100 for the full control effect; nearly all actives have a fitted effect of over 55% in size
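Kinetic fluorescence helicase assay: unwinding of a quenched forked DNA duplex (100 nM final) with 2 mM ATP final raises red fluorescence (525/598 nm). Compounds sat 15 min at room temperature with 20 nM WRN beforehand.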
POLK inh – inhibitors of human DNA polymerase kappa; purified Pol kappa, fluorescent DNA synthesis assay, 10 min; Potency, µM (doses to about 107 µM), inactives show top-dose activity, negative = inhibition, hits mostly inhibitors; 400,000 compounds, 0.53% hits; AID 588579; note: % is set by controls: 0 for no effect and ±100 for the full control effect
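10 nM Pol kappa was preincubated with compounds for 15 min at room temperature. Reaction started with 50 nM (final) substrate. Fluorescence read kinetically at 0 and 10 min.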
POLI inh – blocks human DNA polymerase iota activity | 390,000 compounds, 1% hits | AID 588590 | Potency, µM (top dose mostly 115 µM), for inactives: top-dose activity, negative = inhibition, most hits filed as inhibitors | Q9UNA4 | Pol iota fluorescent replication assay, 10 min
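Fluorescent replication assay read twice, at 0 min and 10 min after adding 50 nM (final) substrate. Enzyme (10 nM) and compounds were first incubated 15 min at room temperature; enzyme-free buffer wells were negative controls.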
FEN1 inh – human FEN1 inhibition; Recombinant FEN1 flap cleavage, fluorescence, 15 min; AID 588795; Potency, µM (doses to about 114 µM), inactives show at the highest dose activity change, negative = inhibition, most hits filed as inhibitors; 390,000 compounds, 0.35% hits; P39748; note: % is set by controls: 0 for no effect and ±100 for the full control effect; nearly all actives have a fitted effect of over 65% in size
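Reaction started by adding substrate (50 nM final) to 10 nM enzyme after 15 min room-temperature compound preincubation. Reads at 0 and 15 min, with data normalized and fitted to a four-parameter Hill equation.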
Active calls of the source: *; ? = inconclusive; / = no result shown; ! = not confirmed by another sample; [ ] = dose if it differs, or a comment. This is a sample that favours compounds with a hit; in the whole collection about 2.4% have one here. Calls come from the whole dose curve; as a rule, active = well fitted curve in the direction sought with a large enough effect; inconclusive = small, poorly fitted or top-dose-only effect, or another doubt; inactive = no such curve, though single readings can be large; an effect the other way counts as inactive or inconclusive. Potency is the fitted concentration of half-maximal effect.

SMILES	Pol eta inh	POLB inh	WRN inhibitor	POLK inh	POLI inh	FEN1 inh
C[n+]1ccc(C(c2c[nH]c3ccccc23)c2cc[n+](C)c3ccccc23)c2ccccc21	/	/	/	79µM*	89µM*	18µM*
O=C(O)CCc1ccc(-c2cccs2)n1Cc1ccco1	?	50µM*	-4%[11.6 µM]	-8%	?	-2%
CCc1ccc(C(=O)c2cn(CC(=O)Nc3ccc4c(c3)OCO4)c3ccc(Cl)cc3c2=O)cc1	-9%	2%	/	-6%	44%	-2%
Cc1nc(NC2=NCN(CCCN3CCOCC3)CN2)nc2c(C)cccc12	-2%	-27%	86%	-12%	?	40µM*
Clc1nc(NCC2CCCO2)c2[nH]cnc2n1 (stereo unspecified)	/	/	/	-1%	14%	11%
Cc1c(-c2nsc(NC(=O)c3cccs3)n2)nnn1-c1ccc(Cl)cc1	?	20µM*	/	-44%	?	?
O=C1/C(=C\c2ccco2)SC(=S)N1Cc1ccccc1	?	?	-15%	-11%	-2%	-4%
CC(C)CN1CCC(=O)N([C@H](COc2ccccc2)Cc2ccccc2)CC1	-11%	7%	-7%[11.6 µM]	-17%	89µM*!	-1%
Cc1nnc(SCC(=O)Nc2sccc2C#N)n1Cc1ccccc1	-63%	35µM*	-26%	?	20µM*	1%
O=C(CSCc1ccccc1Cl)N1CCN(c2ccc(F)cc2)CC1	-23%	-24%	/	-2%[60.1 µM]	7%	7%
Cc1c(-c2ccc(Cl)cc2)oc(=O)c2c(N)n(-c3ccccc3)nc12	?	13µM*	-32%	-13%	-4%	-9%
CCC[N+](C)(C)c1ccc(/C=C/c2ccncc2)cc1	/	/	/	-27%	?	?
CC[N+](CC)(CC)CCOc1ccc(/C=C\c2ccccc2)cc1	/	/	/	-7%[19.4 µM]	/	/
CCn1cc(S(=O)(=O)c2cccc(C)c2)c(=O)c2cc(F)c(N3CCCC(C)C3)cc21 (stereo unspecified)	3%	11%	/	-5%	3%	-1%
O=C(CSc1oc(-c2cccs2)nc1S(=O)(=O)c1ccccc1)Nc1ccc(F)cc1	-18%	-9%	/	-10%	?	10%
CCc1cccc2c(C(O)c3c[nH]c4ccccc34)c[nH]c12 (stereo unspecified)	/	/	/	-11%	28%	-22%
CN(C)c1ccc(CN(C(=O)/C=C/c2ccco2)C2CCS(=O)(=O)C2)cc1 (stereo unspecified)	-2%	30%	-28%	-4%	167%	5%
CN(C)c1ccc(/C=C/c2cc[n+]([O-])c3ccccc23)cc1	/	/	/	2%	6%	15%
O=C1NC(=S)S/C1=C\c1coc2ccc(O)cc2c1=O	50µM*	?	?	-20%	?	-24%
CCCCn1c(C)cc2c(c1=O)C1O[C@](c3ccsc3)(Cc3ccccc31)O2	/	2.2µM*	/	/	/	/
COc1cccc(C2C3=C(N=c4s/c(=C\c5cccc(O)c5)c(=O)n42)c2ccccc2CC3)c1OC (stereo unspecified)	-14%	19%	-9%	8%	7%	-11%
CC(C)CCOc1ccc(C(CC(N)=O)C(=O)O)cc1 (stereo unspecified)	-14%	12%	-1%	-2%	6%	-9%
CCOC(=O)c1c2c(n(-c3ccc(OC)cc3)c1C)C(=O)C(=O)c1ccccc1-2	3.2µM*	/	-18%	-6%	8.9µM*	-23%
COc1cccc(CSc2nc3ccccc3c3nc(CCn4c(C)nc5ccccc54)nn23)c1	-3%	1%	/	0%[60.1 µM]	43%	8%
Cc1cnc(NC(=O)CSc2nnc(Cc3ccccc3)o2)s1	-10%	-1%	-9%[57.1 µM]	-7%	71µM*	0%
